From PubChem BioAssay

Experiments:
[1] = system: Human papillomavirus type 1a protein E7 (residues 44-93); assay: HPV1a E7 fragment binders on microarrays, primary screen, biochemical, small-molecule microarray, residues 44-93, 635 nm fluorescence (AID 1108); conditions: small-molecule microarray binding, fluorescence 635 nm; higher = more signal;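 note: E7 fragment applied at 1 µg/mL in TBST for 1 h at 4 C; score combines spot fluorescence with its signal to noise ratio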
[2] = modulators of HCV replicon luciferase signal, primary screen, HCV replication inhibitor project, Huh7 cells, luciferase reporter (AID 1109); conditions: 48 h, higher = more signal;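 note: huh7 hepatoma cells harbouring a luciferase neomycin HCV replicon reporter; luciferase luminescence as measure of HCV replicon replication; test concentration not given here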
[3] = biological target: Left-right determination factor 2 (Homo sapiens) (UniProt O00292); assay: LEFTY2 binders on small-molecule microarrays, primary screen, biochemical, small-molecule microarray, 635 nm fluorescence scan (AID 1110); conditions: LEFTY2 binding, higher = more signal
Chain of Left-right determination factor 2 (Homo sapiens) (O00292 whole entry, looked up): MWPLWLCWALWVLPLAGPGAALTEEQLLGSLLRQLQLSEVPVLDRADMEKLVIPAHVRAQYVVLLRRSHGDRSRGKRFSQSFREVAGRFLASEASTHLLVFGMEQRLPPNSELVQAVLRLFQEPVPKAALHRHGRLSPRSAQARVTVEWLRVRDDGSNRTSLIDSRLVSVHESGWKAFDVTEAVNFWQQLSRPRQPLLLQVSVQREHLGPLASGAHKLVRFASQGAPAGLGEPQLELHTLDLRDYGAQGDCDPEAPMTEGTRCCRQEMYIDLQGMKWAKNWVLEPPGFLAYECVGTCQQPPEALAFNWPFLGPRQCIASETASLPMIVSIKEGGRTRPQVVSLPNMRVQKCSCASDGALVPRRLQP

[4] = biological target: Calmodulin-1 (Homo sapiens) (UniProt P0DP23); assay: CALM1 binders on microarrays, EGTA buffer, profiling panel, biochemical, small-molecule microarray, Cy5-labelled CALM1 (AID 1111); conditions: Cy5-CALM1 binding fluorescence, higher = more signal;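 note: labelled calmodulin applied in Tris saline Tween buffer holding calcium plus EGTA and DTT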
[5] = biological target: Calmodulin-1 (Homo sapiens) (UniProt P0DP23); assay: calcium-bound CALM1 binders on microarrays, profiling panel, artefact control for SMM control-protein annotation, biochemical, small-molecule microarray, Cy5-labelled CALM1, plus calcium (AID 1112); conditions: Cy5-CALM1 binding fluorescence, higher = more signal;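 note: score merges spot fluorescence with signal to noise from triplicate slides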
[6] = small-molecule microarray binders of probe aWnt5a, primary screen, biochemical, biotinylated probe, 635/667 nm fluorescence (AID 1113); conditions: higher = more signal;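 note: score merges 667 nm fluorescence intensity with signal-to-noise per printed feature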
[7] = small-molecule microarray binders of probe aShh, primary screen, biochemical, biotinylated probe, 635/667 nm fluorescence (AID 1114); conditions: higher = more signal;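 note: probe is biotin-labelled aShh protein from a stem cell growth factor screen; measures binding of labelled protein to compounds printed on the slide; score merges feature fluorescence at 667 nm with signal-to-noise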
[8] = small-molecule microarray binders of probe aNog, primary screen, biochemical, biotinylated probe, 635/667 nm fluorescence (AID 1115); conditions: higher = more signal;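 note: probe is biotinylated aNog protein used at 0.15 µg/mL for 1 h at 4 C; z-score combines 667 nm fluorescence of each spot with its signal to noise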
[9] = biological target: Torsin-1A-interacting protein 1 (Homo sapiens) (UniProt Q5JTV8); assay: LAP1 binders from COS7 cell lysate, primary screen, small-molecule microarray, 635/667 nm fluorescence (AID 1116); conditions: COS7-hLAP1 lysate binding, 635 nm fluorescence, higher = more signal
Chain of Torsin-1A-interacting protein 1 (Homo sapiens) (Q5JTV8 whole entry, looked up): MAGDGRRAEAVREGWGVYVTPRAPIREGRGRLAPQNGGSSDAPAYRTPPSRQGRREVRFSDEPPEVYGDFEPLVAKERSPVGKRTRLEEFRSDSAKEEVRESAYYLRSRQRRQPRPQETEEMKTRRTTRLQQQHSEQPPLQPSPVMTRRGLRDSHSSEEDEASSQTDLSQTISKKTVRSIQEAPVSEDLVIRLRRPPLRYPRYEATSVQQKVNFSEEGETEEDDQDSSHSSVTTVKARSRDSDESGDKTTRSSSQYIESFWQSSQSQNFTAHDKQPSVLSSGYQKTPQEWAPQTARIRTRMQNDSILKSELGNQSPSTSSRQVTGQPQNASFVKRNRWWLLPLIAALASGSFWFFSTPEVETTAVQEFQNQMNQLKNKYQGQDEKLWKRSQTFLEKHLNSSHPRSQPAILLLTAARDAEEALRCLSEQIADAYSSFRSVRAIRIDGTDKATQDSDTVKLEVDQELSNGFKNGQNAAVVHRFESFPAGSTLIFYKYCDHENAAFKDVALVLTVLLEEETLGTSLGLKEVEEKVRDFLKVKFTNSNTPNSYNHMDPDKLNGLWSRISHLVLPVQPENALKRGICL

[10] = biological target: Alpha-bungarotoxin (Bungarus multicinctus) (UniProt P60615); assay: alpha-bungarotoxin binders on microarray, profiling panel, artefact control for SMM control protein annotation, biochemical, small-molecule microarray, Alexa647 label, 635/667 nm fluorescence (AID 1117); conditions: alpha-BTX-A647 binding fluorescence, higher = more signal
Chain of Alpha-bungarotoxin (Bungarus multicinctus) (P60615 whole entry, looked up): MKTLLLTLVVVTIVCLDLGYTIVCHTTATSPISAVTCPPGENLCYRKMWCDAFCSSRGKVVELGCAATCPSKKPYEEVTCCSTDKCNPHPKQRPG

Structure (SMILES) | composite z-score [1] | z-score [2] | composite z-score [3] | composite z-score [4] | composite z-score [5] | composite z-score [6] | composite z-score [7] | composite z-score [8] | composite z-score [9] | composite z-score [10]
CC(C)CCC[C@@H](C)[C@H]1CC[C@@]2(C)C3=C(CC[C@]12C)[C@@]1(C)CC[C@H](OC(=O)c2ccc(N)cc2)C(C)(C)C1CC3 (stereo not given in full) | 0.609 | 0.0533 | 1.2 | -0.137 | -0.674 | -0.0545 | 0.768 | -0.427 | 0.282 | 0.0506
O=C(C=C(CC(O)c1cccc(Cl)c1)OCCF)OCCF (stereo not given) | -2.46 | -0.641 | -0.492 | -0.277 | 0.896 | -0.0678 | 0.0278 | 0.0014 | 0.516 | 0.392
O=C1NC(=O)C2C1C=CC(C(O)c1ccc3c(c1)OCO3)N2Nc1ccc(Cl)cc1Cl (stereo not given) | -0.85 | -0.795 | -0.0483 | 1.43 | 0.527 | -0.0846 | -0.232 | 0.265 | 1.73 | 0.114
COCCOC(=O)N1C(=O)[C@@]2(c3cc(C#CCCO)ccc31)[C@H](C(=O)N1CCc3cc(OC)c(OC)cc3C1)[C@H]1C(=O)O[C@H](c3ccccc3)[C@H](c3ccccc3)N1[C@@H]2c1ccc(OCCO)cc1 | 1.32 | -1.32 | 0.887 | 0.842 | 0.224 | -0.0731 | -0.304 | 0.299 | 0.868 | 0.826
COCCOC(=O)N1C(=O)[C@@]2(c3cc(C#Cc4ccc(OC)cc4)ccc31)[C@H](c1ccc(OCCO)cc1)N1[C@H](c3ccccc3)[C@H](c3ccccc3)OC(=O)[C@H]1[C@@H]2C(N)=O | 1.32 | -2.33 | 0.701 | 2.09 | 0.451 | -0.0792 | 0.296 | 0.683 | 1.36 | 2.23
CC(=O)NCCCC[C@@H]1NC(=O)[C@@H]2C[C@H](C(=O)NCCCC[N+](C)(C)C)[C@H](c3cccc(OCCO)c3)N2C1=O | 0.193 | -0.703 | 0.0711 | 0.601 | 0.0189 | -0.122 | -0.0643 | -0.314 | 0.714 | -0.08
O=C1O[C@H](c2ccccc2)[C@H](c2ccccc2)N2[C@H]1[C@@H](C(=O)N1CCN(c3ncccn3)CC1)[C@]1(C(=O)Nc3ccc(C#CCCO)cc31)[C@H]2c1ccccc1OCCO | 1.02 | -1.49 | 0.708 | 1.46 | 0.12 | -0.091 | 0.126 | 0.576 | 0.453 | 1.77
CN(C)CCCC[C@@H]1NC(=O)[C@H]2C[C@@H](C(=O)NCCCCCCNC(=O)CS)[C@@H](c3ccc(O)cc3)N2C1=O | 1.3 | 0.344 | -0.603 | -0.445 | -0.107 | -0.221 | 0.194 | -0.541 | 2.53 | -0.945
[N-]=[N+]=Nc1ccccc1[C@H]1OC(c2ccc(OCCCO)cc2)=N[C@@]1(Cc1ccccc1)C(=O)NCc1ccccc1 | 1.4 | -3.14 | 0.364 | 0.503 | -0.171 | -0.0492 | 0.0723 | -0.261 | 0.832 | 0.421
CCCCC(=C=CC[C@H](O)c1ccccc1OCCO)C[C@H](O)c1ccccn1 | 0.0797 | -0.619 | 0.377 | -0.0455 | -0.351 | -0.126 | -0.0769 | -0.388 | 0.934 | 0.697
CC(C)C[C@@H]1NC(=O)[C@@H]2C[C@H](C(=O)NCc3ccc(F)cc3)[C@H](c3ccc(O)cc3)N2C1=O | 1.11 | -0.738 | 0.1 | 1.35 | -0.166 | -0.147 | 0.191 | -0.319 | 1.03 | 0.896
COC(=O)[C@@]1(Cc2ccc(OC)cc2)[C@H]2c3cc(C(=O)N(C)C)n(Cc4cc(F)c(F)c(F)c4)c3C[C@H]2CN1C(=O)c1ccccc1 | 1.43 | -2.04 | 0.159 | 2.29 | 1.17 | 0.225 | 0.75 | 1.73 | 1.19 | 1.86
COC(=O)C(CC#Cc1ccc2c(c1)[C@]1(C(=O)N2)[C@H](C(=O)N2CCc3cc(OC)c(OC)cc3C2)[C@H]2C(=O)O[C@H](c3ccccc3)[C@H](c3ccccc3)N2[C@@H]1c1ccc(O)cc1)C(=O)OC | 1.27 | -1.06 | 1.35 | 1.35 | 0.537 | -0.0303 | 0.529 | -0.491 | 0.908 | 1.12
CC(C)(C)OC(=O)CC[C@@]1(C(=O)N2CCCCC2)N=C(c2ccc(OCCCO)cc2)O[C@@H]1c1ccccc1CN=[N+]=[N-] | 1.46 | -2.36 | 0.0083 | 1.88 | 0.709 | 0.0629 | 0.199 | -0.685 | 2.04 | 2.27
COc1cc2c(cc1OC)CN(C(=O)[C@@H]1[C@H]3C(=O)O[C@H](c4ccccc4)[C@H](c4ccccc4)N3[C@H](c3ccc(OCCO)cc3)[C@@]13C(=O)Nc1ccc(C#CCCO)cc13)CC2 | 1.44 | -1.53 | 1.01 | 1.73 | 1.01 | 0.265 | 0.391 | 1.8 | 1.33 | 1.36
C=C(CCCC)/C(=C/C[C@@H](OC(=O)c1ccncc1)c1ccccc1OCCO)c1cc(C(=O)OC)ccc1OC | 1.4 | -2.61 | 0.0979 | -0.154 | -0.351 | -0.0735 | -0.0626 | -0.518 | 0.603 | 1.93
CCOC(=O)C1=CC[C@@H](c2cccc(Br)c2)N(S(=O)(=O)c2ccc(C)cc2)[C@H]1c1ccc([N+](=O)[O-])cc1 | 1.42 | -0.802 | 0.868 | 0.855 | 0.69 | 0.0433 | -0.138 | 0.822 | 1.1 | 1.05
COC(=O)[C@@]1(Cc2ccc(OC)cc2)[C@H]2c3cc(C(=O)N(C)C)n(Cc4cc(C)n(C)n4)c3C[C@H]2CN1C(=O)c1ccccc1 | 1.52 | -0.952 | -0.198 | 0.239 | 0.529 | 0.596 | 0.964 | 1.11 | 1.2 | -0.329
O=C1O[C@H](c2ccccc2)[C@H](c2ccccc2)N2[C@H]1[C@@H](C(=O)N1CCCCCCC1)[C@]1(C(=O)Nc3ccccc31)[C@H]2c1ccc(O)cc1 | 1.52 | -1.09 | 1.86 | 3.09 | 1.64 | 1.63 | 3.71 | 3.66 | 5.68 | 3.36
C=CCN1C(=O)[C@@]2(O[C@@H](CCO)[C@H]([Si](C)(C)c3ccc(OC)cc3)[C@H]2C)c2cc(NC(=O)[C@H](C)O)ccc21 | 1.37 | -3.03 | 0.256 | 0.929 | -0.377 | 0.0279 | 0.0639 | -0.21 | 1.2 | 0.175
O=C(O)[C@]1(CCS(=O)(=O)c2ccccc2)N=C(c2ccc(OCCCO)cc2)O[C@@H]1c1ccccc1 | 0.0626 | -0.0254 | -0.004 | 0.737 | 0.4 | 0.0216 | -0.0322 | 1.82 | -0.357 | -0.0315
C=CC[C@@]1(C(=O)NCC(O)CO)N=C(c2ccc(OCCCO)cc2)O[C@@H]1c1ccccc1 (stereo not given in full) | 1.21 | 0.235 | -0.834 | 2.22 | 0.971 | 0.512 | 0.786 | -0.419 | 3.73 | 2.59
COc1ccc(CCNC(=O)[C@@H]2c3ccccc3C(=O)N(Cc3ccccc3)[C@H]2c2ccc(CO)cc2)cc1 | 1.43 | -1.17 | 0.117 | -0.0056 | -0.904 | -0.0512 | -0.0813 | -0.293 | 1.15 | 0.36
C=CCNC(=O)[C@H]1[C@@H]2C(=O)O[C@@H](c3ccccc3)[C@@H](c3ccccc3)N2[C@@H](c2ccc(OCCO)cc2)[C@]12C(=O)N(C(=O)OCCOC)c1ccc(C#CC3=CCCCC3)cc12 | -0.192 | -1.94 | 0.652 | 1.28 | 0.171 | 0.0243 | 0.0141 | -0.038 | 2.23 | 2.5
COc1ccc([Si](C)(C)[C@H]2[C@H](CCO)O[C@@]3(C(=O)N(Cc4cccc(N5CCOC5=O)c4)c4ccccc43)[C@@H]2C)cc1 | 1.1 | -4.39 | 0.118 | 1.4 | -0.207 | -0.101 | 0.0668 | -0.118 | -0.18 | 0.355
O=C1C2C=CC(C(O)c3ccc(Br)cc3)N(Nc3ccccc3)C2C(=O)N1c1ccccc1 (stereo not given) | 0.699 | 0.393 | -0.853 | 0.863 | 0.29 | 0.0151 | 0.389 | 1.26 | 0.661 | 1.2
